Data published in PubChem BioAssay (NCI).
Compounds without any hit were thinned out: in the full panel of roughly 79,000, 15% have a hit. A number with no mark means an inactive call. Active and inactive are the calls of the source. Rule as the data show it: active = growth inhibition above about 70%; inactive = the rest.

Experiment: NCI Yeast Anticancer Drug Screen. Data for the sgs1 mgt1 strain (AID 161);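 also: 0% = growth of cultures given vehicle only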
Settings: S. cerevisiae sgs1 mgt1 strain, stronger effect = higher value
Description: Growth inhibition of yeast strains with defined genetic alterations is measured as a screen for potential anti-cancer activity. Selected strains with alterations in DNA damage repair or cell cycle control were exposed to compounds and growth inhibition was measured relative to vehicle treated controls. The strain used in this assay is sgs1 mgt1

[1] = at 5.0 µM (retest, dose inferred, filed as 0.5)
[2] = at 50.0 µM (retest, dose inferred, filed as 5.0)

SMILES	growth inhibition [1]	growth inhibition [2]	growth inhibition (at 50.0 µM)
Cc1c(Cl)cccc1N=NC(=O)NNc1cccc(Cl)c1C	-1%	97% (active)	74.5% (active)
CCOc1c(Br)cc(Br)cc1/C=N/NS(=O)(=O)c1ccc(C)cc1	38%	90% (active)	82.2% (active)
CCCCCCCNc1ccc2c(cc1=O)C(NC(C)=O)CCc1cc(OC)c(OC)c(OC)c1-2 (configuration not stated)	9%	99% (active)	98.8% (active)
Cc1cc(I)cc(I)c1O	7%	33%	55.3%
Cc1c[n+](=O)c2ccccc2n1[O-]	-9%	-7%	-20.4%
C[N+](C)(C)CCC(=O)c1ccco1	10%	99% (active)	99.5% (active)
O=Nc1ccccc1N=O	59%	99% (active)	99.2% (active)
O=C(/C=C\c1ccccc1)N1c2ccccc2CC1c1c[nH]c2ccccc12 (configuration not stated)	4%	19%	10.3%
CCOC(=O)c1c(C)[nH]c(C(c2ccccc2)c2[nH]c(C)c(C(=O)OCC)c2C)c1C	7%	69%	66.5%
CC(=O)ON=C1C=CC(=C(C#N)c2ccccc2)C=C1	46%	100% (active)	64.1%
CCOC(=O)c1ccc([N+](=O)[O-])o1	3%	14%	66.1%
OC[P+](CO)(CO)C12CC3CC(CC(C3)C1)C2	35%	49%	69.8%
c1ccc2c(c1)Nc1ccccc1[P+]21c2ccccc2Nc2ccccc21	99% (active)	99% (active)	59.4%
CCN(CC)C(=O)C1(OC(C)=O)CCCCC1	0%	-2%	9.9%
